Experimental data taken from PubChem BioAssay (NCI).
This is part of a sample that, as a whole, favours compounds with a hit. Of some 83,000 tested, about 20% had one in any assay.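 Activity criterion: percent growth below 10, measured after cells in 96-well plates were exposed to a single compound concentration for 48 hours.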 Unmarked numbers belong to inactive results. Activity calls are given as the source filed them.

Legend:
Experiment in all cases: NCI-60 one-dose screen, 48 h (100 = growth as untreated, 0 = no growth, -100 = all killed)
Conditions in all cases: 10 µM unless noted
NCI-H23 lung = test system: NCI-H23 lung
NCI-H226 lung = test system: NCI-H226 lung
NCI-H322M lung = test system: NCI-H322M lung
HOP-62 NSCLC = test system: HOP-62 NSCLC
NCI-H460 lung = test system: NCI-H460 lung
HOP-92 NSCLC = test system: HOP-92 NSCLC
NCI-H522 lung = test system: NCI-H522 lung
A549/ATCC NSCLC = test system: A549/ATCC NSCLC
786-0 renal = test system: 786-0 renal
COLO 205 colon = test system: COLO 205 colon
DU-145 prostate = test system: DU-145 prostate
K-562 leukemia = test system: K-562 leukemia
MDA-MB-231 breast = test system: MDA-MB-231 breast
RXF 393 renal = test system: RXF 393 renal
SF-268 CNS = test system: SF-268 CNS
SF-295 CNS = test system: SF-295 CNS
SF-539 CNS = test system: SF-539 CNS
UACC-257 melanoma = test system: UACC-257 melanoma
M14 melanoma = test system: M14 melanoma
MALME-3M melanoma = test system: MALME-3M melanoma

SMILES	growth (NCI-H23 lung)	growth (NCI-H226 lung)	growth (NCI-H322M lung)	growth (HOP-62 NSCLC)	growth (NCI-H460 lung)	growth (HOP-92 NSCLC)	growth (NCI-H522 lung)	growth (A549/ATCC NSCLC)	growth (786-0 renal)	growth (COLO 205 colon)	growth (DU-145 prostate)	growth (K-562 leukemia)	growth (MDA-MB-231 breast)	growth (RXF 393 renal)	growth (SF-268 CNS)	growth (SF-295 CNS)	growth (SF-539 CNS)	growth (UACC-257 melanoma)	growth (M14 melanoma)	growth (MALME-3M melanoma)
COc1ccc2nc(NC(=O)c3cccnc3Nc3cc(OC)c(OC)c(OC)c3)sc2c1	22.6%	10.9%	-54.3% (active)	16.7%	0.16% (active)	-64.6% (active)	13.3%	-32.2% (active)	-66.9% (active)	123%	-56.1% (active)	15.7%	-9.82% (active)	-39.2% (active)	-73.1% (active)	54.2%	-57.1% (active)	49.9%	48.4%	
N=S(=O)(NC(=O)c1ccc(Cl)cc1Cl)c1ccc(Br)s1 (configuration not stated)	102%	94.5%	118%	91%	85.8%	86.9%	103%	80.7%	89.9%	107%	105%	107%	98.2%	91.7%	99.8%	89.6%	91.7%	98.2%	99.8%	
COc1cc2cc(COc3nccc(-c4ccc(Cl)cc4)n3)c(=O)[nH]c2cc1OC	88.5%	89.1%	79.6%	88.2%	86.2%	69.9%	108%	67.5%	80.9%	44.3%	81.4%		55.1%	61.9%	80.1%	97.6%	67.9%	98%	-27.4% (active)	45.7%
CC1(C)CC(=O)C(c2c(-c3ccccc3)[nH]c3[nH]c(=S)[nH]c(=O)c23)=C(O)C1	110%	108%	102%	112%	117%	84.7%	107%	89.8%	104%	119%	124%		101%	115%	106%	152%		80.2%	107%	112%
Cc1cc(=O)oc2cc(Oc3nc(-c4cccs4)cn4c(-c5cccs5)cnc34)ccc12	56.6%	83%	89.4%	59%	50.5%	7.71% (active)	74.6%	58.5%		75%	55.4%	81.6%	63.2%	63.6%	76.3%	47.5%	60%	48.2%	67.5%	39.1%
O=C(Nc1ccc(CN2CCOCC2)cc1)c1[nH]ncc1Nc1ncnc2sccc12	-3.72% (active)	15.5%	6.2% (active)	20.1%	3.28% (active)	22.9%	7.15% (active)	13.6%		-34.9% (active)	5.47% (active)	4.04% (active)	15.8%	-43% (active)	1.23% (active)	17.8%	-34.1% (active)	19.9%	14.4%	8.16% (active)
COc1ccc(-c2cc(-c3cccnc3)nc3sc4c(=O)n(-c5ccc(C)cc5)nnc4c23)cc1OC	98%	93%	97.6%	95.5%	100%	74.4%	101%	102%		102%	107%		79.6%	101%	101%	96.6%	93.4%	104%	104%	96%
CN1CCN(Cc2ccc(NC(=O)c3[nH]ncc3Nc3ncnc4sccc34)cc2)CC1	-1.52% (active)	10.9%	21.6%	22.4%	5.43% (active)	-13.3% (active)	14%	13.5%		-8.12% (active)	7.12% (active)		-4.43% (active)	-51.1% (active)	-3.74% (active)	24%	-30.2% (active)	33.9%	22.6%	16.7%
COc1ccc2nc3cc(Cl)ccc3c(N3CCN(c4ccnc(N5CCOCC5)n4)CC3)c2c1	46.1%	89.2%	94.4%	71.5%	76.5%	56.3%	-51.4% (active)	95.2%	92.8%	31.1%	24.2%		45.1%	8.55% (active)	45.3%	88.7%		76.9%	86.6%	80.3%
CN(C)C(=O)c1cc2cnc(Nc3ccc(-c4csc5c(=O)cc(N6CCNCC6)oc45)cc3)nc2n1C1CCCC1	0.906% (active)	16.1%	23%	21.4%	7.5% (active)	31.3%	46.5%	2.05% (active)	7.89% (active)	11%	29.9%		9.91% (active)	-78.6% (active)	19.2%	15.2%	-33% (active)	64.4%	27.1%	60.2%
COc1ccc(CCN2CC=Cn3c2nc2ccccc2c3=O)cc1	25%	11.7%	47.3%	39.9%	5.96% (active)	28.1%	4.09% (active)	24.1%		-43.2% (active)	7.97% (active)	10.8%	18.8%	36.7%	35.7%	17.2%	-34.1% (active)	80.3%	16.4%	63.2%
O=C(CO[N+](=O)[O-])Nc1ccc(C(=O)/C=C/c2ccc(Cl)cc2)cc1	5.49% (active)	81.7%	71.5%	94.1%	84.9%	66.8%	38.7%	67.6%	75%	36.1%	79.9%		55%	72.5%	44.9%	105%		61.2%	3.46% (active)	79.1%
Cn1cc(-c2ccc(-c3cn(C)c4ncccc34)[nH]2)c2cccnc21	70.7%	88.8%	86.1%	66.5%	97.8%	-4.05% (active)	-77.3% (active)	84.2%	99%	-23.6% (active)	94.2%		63.8%	10.6%	45.9%	86.3%		64.6%	76.2%	86.5%
COc1ccc(-c2cc(-c3cccnc3)nc3sc4c(=O)n(-c5ccc(C)cc5)cnc4c23)cc1OC	95.7%	93.3%	92.4%	98.4%	101%	63.6%	99.8%	103%		97.6%	101%	111%	90.1%	98.5%	100%	101%	89.4%	104%	99%	102%
Cc1cc(=O)oc2cc(Oc3nc(-c4ccc(Cl)cc4)cn4c(-c5ccc(Cl)cc5)cnc34)ccc12	78.1%	93%	95.9%	99.7%	93.3%	91%	95.8%	101%		97.5%	69.6%	85.1%	73.3%	70.5%	95.9%	120%	91.8%	88.3%	64.2%	43.6%
Cn1c2ccccc2c2c3c(c4c5ccccc5n(CCCCCC#N)c4c21)C(=O)N(O)C3=O	4.85% (active)	25.1%	48.8%	27.2%	2.84% (active)	-11.2% (active)	-51.9% (active)	34.2%		62.8%	16.3%	16.2%	27.9%	-21.8% (active)	12.2%	9.59% (active)	-33% (active)	15.6%	1.43% (active)	28.6%
COc1c2ccccc2c(OC)c2[nH]c(=O)ccc12	-11.3% (active)	37.1%	22.2%	-13.2% (active)	-57.7% (active)	72.9%	71.3%	-34.2% (active)	89.7%	38.2%	-95.1% (active)		69.4%	91.3%	64.4%	-21.4% (active)		40.8%	-46.1% (active)	-63.2% (active)
Cn1c2ccccc2c2c3[nH]c(=O)[nH]c(=O)c3c3c4ccccc4n(C)c3c21	43.3%	52.6%	51.4%	38.1%	20.1%	-4.38% (active)	20.4%	24.3%		53.8%	29.2%	56.1%	46%	6.48% (active)	32.4%	69.6%	39.5%	78.1%	31.8%	20%
O=C1C[C@H](Sc2nc(-c3ccc(F)cc3)cc(C(F)(F)F)n2)[C@H]2CO[C@@H]1O2	99.2%	103%	108%	104%	106%	105%	-62.1% (active)	102%		75.8%	89.9%	53.3%	96.2%	96.6%	101%	109%	103%	104%	97.8%	89.1%
Nc1ccc(Nc2nccc(-c3ccc4ccccc4c3)n2)cc1	41.2%	64%	64.5%	44.2%	17.8%	65.1%	27.6%	25.5%	58.7%	49.4%	67.4%		46.8%	50.3%	49.9%	64.8%	55.4%	58.6%	26.8%	59.5%
COc1ccc(CCN2CCCn3c2nc2ccccc2c3=O)cc1	32.7%	37.3%	45.4%	48.1%	10.7%	46.5%	12.2%	28.6%		-10.2% (active)	16.4%	13.1%	42.5%	-0.0509% (active)	56.9%	20.4%	-16.3% (active)	81.3%	21.4%	59.8%
